Results published in PMC8384837, “Expanding the binding specificity for RNA recognition by a PUF domain”.

Legend:
Experiment in all cases: yeast three-hybrid, YBZ-1, SC-Leu-His + 0.5 mM 3-AT, 4 days
Conditions in all cases: tags: N-Gal4 AD-HA kept; label: inside an RPR1-promoter hybrid RNA with tandem MS2 sites; ssRNA
PUM1 PUF domain R4-DWL = PUM1 PUF domain R4-DWL (Homo sapiens, UniProt Q14671 828-1176, N971D;H972W;Q975L)
How it was run: (§1)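 Repeat regions from input (SC-Leu) and selection (SC-Leu-His + 0.5 mM 3-AT) plates were PCR-amplified and Illumina-sequenced after four days of growth. The cells were strain YBZ-1 with a LexA–MS2 coat fusion and a HIS3 reporter, co-expressing Pumilio-1 PUF domain libraries and matching RNA elements from a centromeric plasmid. The interaction score is the log change in variant frequency from input to selection, taken in log2 with a pseudocount of 1 for absent variants.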

PUM1 PUF domain R6-NRG = molecular target: T1, PUM1 PUF domain R6-NRG (Homo sapiens, UniProt Q14671 828-1176, Y1044R;Q1047G)
T1 sequence: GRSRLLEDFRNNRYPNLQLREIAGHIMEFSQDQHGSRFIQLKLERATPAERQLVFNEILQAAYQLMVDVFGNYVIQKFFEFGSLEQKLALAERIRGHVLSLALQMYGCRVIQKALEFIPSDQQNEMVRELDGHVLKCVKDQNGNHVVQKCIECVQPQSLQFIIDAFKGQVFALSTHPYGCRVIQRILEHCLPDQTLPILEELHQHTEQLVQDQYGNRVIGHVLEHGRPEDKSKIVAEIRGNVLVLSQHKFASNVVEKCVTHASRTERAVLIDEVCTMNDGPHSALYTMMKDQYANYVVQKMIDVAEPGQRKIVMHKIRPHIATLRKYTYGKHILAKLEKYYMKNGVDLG
How it was run: as §1

PUM1 PUF domain R2-GWY = PUM1 PUF domain R2-GWY (Homo sapiens, UniProt Q14671 828-1176, N899G;Y900W;Q903Y)
How it was run: as §1

PUM1 PUF domain R4-MLC = PUM1 PUF domain R4-MLC (Homo sapiens, UniProt Q14671 828-1176, N971M;H972L;Q975C)
How it was run: as §1

PUM1 PUF domain R8-QWG = PUM1 PUF domain R8-QWG (Homo sapiens, UniProt Q14671 828-1176, N1122Q;Y1123W;Q1126G)
How it was run: as §1

PUM1 PUF domain R5-KHA = PUM1 PUF domain R5-KHA (Homo sapiens, UniProt Q14671 828-1176, C1007K;R1008H;Q1011A)
How it was run: as §1

Sequence: GGCUAGAACUAGUGGAUCCCCCGGCGCCCGGCGGCUCGAGCCCGGGUAAGUGUACAUAGUCUGCAUGCCGCCGGGCGCCAUGCCUGCAGGUCGACUCUAGAAAACAUG
- binding signal (PUM1 PUF domain R4-DWL): 4.62 log2 enrichment (interaction score)

Sequence: GGCUAGAACUAGUGGAUCCCCCGGCGCCCGGCGGCUCGAGCCCGGGUAAGUGUAAAUAGUCUGCAUGCCGCCGGGCGCCAUGCCUGCAGGUCGACUCUAGAAAACAUG
- binding signal (PUM1 PUF domain R6-NRG): 3.99 log2 enrichment (interaction score)
- binding signal (PUM1 PUF domain R4-DWL): 6.99 log2 enrichment (interaction score)
- binding signal (PUM1 PUF domain R2-GWY): 1.07 log2 enrichment (interaction score)
- binding signal (PUM1 PUF domain R4-MLC): 2.59 log2 enrichment (interaction score)
- binding signal (PUM1 PUF domain R8-QWG): 2.95 log2 enrichment (interaction score)
- binding signal (PUM1 PUF domain R5-KHA): 3.94 log2 enrichment (interaction score)

Sequence: GGCUAGAACUAGUGGAUCCCCCGGCGCCCGGCGGCUCGAGCCCGGGUAAGUGUAAAAAGUCUGCAUGCCGCCGGGCGCCAUGCCUGCAGGUCGACUCUAGAAAACAUG
- binding signal (PUM1 PUF domain R2-GWY): 3.42 log2 enrichment (interaction score)
